Experimental findings from PMC12820563, “FoxP3 forms a head-to-head dimer in vivo and stabilizes its multimerization on adjacent microsatellites” are described below.

Over roughly 16,000 sequences, “rpm ratio (pull-down/input)” has its median near 0.94; the highest 2% begin near 1.7. For the sample, the highest values were picked, then their nearest neighbours and some sequences at random.

The target in this experiment is T1, MBP-FoxP1dN (Mus musculus, UniProt P58462 326-579).
T1 sequence: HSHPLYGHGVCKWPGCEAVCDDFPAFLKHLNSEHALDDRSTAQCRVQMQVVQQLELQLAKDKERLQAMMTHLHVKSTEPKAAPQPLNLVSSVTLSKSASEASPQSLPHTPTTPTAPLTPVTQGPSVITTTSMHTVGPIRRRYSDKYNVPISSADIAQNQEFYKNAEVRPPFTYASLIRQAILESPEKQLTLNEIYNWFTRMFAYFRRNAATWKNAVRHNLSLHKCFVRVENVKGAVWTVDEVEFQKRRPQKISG
As to the kind of experiment: PD-seq (MBP pull-down with sequencing); 20 mM Tris-HCl pH 7.5, 100 mM NaCl, 1.5 mM MgCl2, 0.4 uM protein, 0.1 uM dsDNA library, 30 min, room temperature, amylose pull-down; high values mean tight binding. Conditions: protein: recombinant; tags: His6-MBP; chain copies: 2; dsDNA, one strand shown. Put shortly:
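Binding is given as reads-per-million enrichment, pull-down over input, with replicates pooled. The bait was an N-terminus-lacking mouse FoxP3 or FoxP1 fragment with a His6-MBP tag, expressed in E. coli and used at 0.4 µM with 0.1 µM Klenow-filled degenerate double-stranded DNA library for 30 min at room temperature in Tris pH 7.5 buffer with NaCl and MgCl2. Amylose resin pull-down with three washes was followed by proteinase K release, PCR barcoding and Illumina sequencing.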
Take “GATGATTGTTCTCCCAGCTGATGAATTTACATCCTCGAGTAAACAAATTTTCCTAATCTTTCTGTTCAAGCGCCATCTAC”: the binding signal is 1.26 RPM ratio (pull-down/input). To “GATGATTGTTCTCCCAGCTGATGAATTTCAAACATCGAGTAAACAAATTTTCCTAATCTTTCTGTTCAAGCGCCATCTAC” belongs 1.18 RPM ratio (pull-down/input). Then “GATGATTGTTCTCCCAGCTGATGAATTATTTTATTCGAGTAAACAAATTTTCCTAATCTTTCTGTTCAAGCGCCATCTAC”, with 1.22 RPM ratio (pull-down/input); and “GATGATTGTTCTCCCAGCTGATGAATTTTCTGTGTCGAGTAAACAAATTTTCCTAATCTTTCTGTTCAAGCGCCATCTAC”, with 0.968 RPM ratio (pull-down/input). To “GATGATTGTTCTCCCAGCTGATGAATTTGCTGTGTCGAGTAAACAAATTTTCCTAATCTTTCTGTTCAAGCGCCATCTAC” belongs 1.14 RPM ratio (pull-down/input); to “GATGATTGTTCTCCCAGCTGATGAATTATTCCTATCGAGTAAACAAATTTTCCTAATCTTTCTGTTCAAGCGCCATCTAC”, 1.08 RPM ratio (pull-down/input). Consider “GATGATTGTTCTCCCAGCTGATGAATTATGATTGTCGAGTAAACAAATTTTCCTAATCTTTCTGTTCAAGCGCCATCTAC”, for which the binding signal is 1.45 RPM ratio (pull-down/input). To “GATGATTGTTCTCCCAGCTGATGAATTGTTTTCGTCGAGTAAACAAATTTTCCTAATCTTTCTGTTCAAGCGCCATCTAC” belongs 2.02 RPM ratio (pull-down/input); to “GATGATTGTTCTCCCAGCTGATGAATTTTTATTATCGAGTAAACAAATTTTCCTAATCTTTCTGTTCAAGCGCCATCTAC”, 2.02 RPM ratio (pull-down/input); to “GATGATTGTTCTCCCAGCTGATGAATTTCCTATGTCGAGTAAACAAATTTTCCTAATCTTTCTGTTCAAGCGCCATCTAC”, 0.811 RPM ratio (pull-down/input). To “GATGATTGTTCTCCCAGCTGATGAATTTAGTGTTTCGAGTAAACAAATTTTCCTAATCTTTCTGTTCAAGCGCCATCTAC” belongs 1.15 RPM ratio (pull-down/input).

As to “GATGATTGTTCTCCCAGCTGATGAATTCTTTCAATCGAGTAAACAAATTTTCCTAATCTTTCTGTTCAAGCGCCATCTAC”, the binding signal is 0.972 RPM ratio (pull-down/input).

Turning to “GATGATTGTTCTCCCAGCTGATGAATTTTTTAGATCGAGTAAACAAATTTTCCTAATCTTTCTGTTCAAGCGCCATCTAC”, the binding signal is 0.923 RPM ratio (pull-down/input).

On to “GATGATTGTTCTCCCAGCTGATGAATTAAGGTGCTCGAGTAAACAAATTTTCCTAATCTTTCTGTTCAAGCGCCATCTAC”, for which the binding signal was 0.849 RPM ratio (pull-down/input). Take “GATGATTGTTCTCCCAGCTGATGAATTAGCAGTCTCGAGTAAACAAATTTTCCTAATCTTTCTGTTCAAGCGCCATCTAC”: the binding signal is 0.877 RPM ratio (pull-down/input).

In the case of “GATGATTGTTCTCCCAGCTGATGAATTGCCAGTCTCGAGTAAACAAATTTTCCTAATCTTTCTGTTCAAGCGCCATCTAC”, the binding signal is 0.829 RPM ratio (pull-down/input).

On to “GATGATTGTTCTCCCAGCTGATGAATTATTGTCATCGAGTAAACAAATTTTCCTAATCTTTCTGTTCAAGCGCCATCTAC”, for which the binding signal is 1.86 RPM ratio (pull-down/input). Consider “GATGATTGTTCTCCCAGCTGATGAATTGCGGCTATCGAGTAAACAAATTTTCCTAATCTTTCTGTTCAAGCGCCATCTAC”, for which the binding signal was 1.02 RPM ratio (pull-down/input). Then “GATGATTGTTCTCCCAGCTGATGAATTGAGGTCTTCGAGTAAACAAATTTTCCTAATCTTTCTGTTCAAGCGCCATCTAC”, with 0.786 RPM ratio (pull-down/input); and “GATGATTGTTCTCCCAGCTGATGAATTATGATGGTCGAGTAAACAAATTTTCCTAATCTTTCTGTTCAAGCGCCATCTAC”, with 1.1 RPM ratio (pull-down/input). As to “GATGATTGTTCTCCCAGCTGATGAATTGTTTGGTTCGAGTAAACAAATTTTCCTAATCTTTCTGTTCAAGCGCCATCTAC”, the binding signal is 1.81 RPM ratio (pull-down/input). On to “GATGATTGTTCTCCCAGCTGATGAATTGTATCAATCGAGTAAACAAATTTTCCTAATCTTTCTGTTCAAGCGCCATCTAC”, for which the binding signal is 1.25 RPM ratio (pull-down/input). To “GATGATTGTTCTCCCAGCTGATGAATTTCGTGTTTCGAGTAAACAAATTTTCCTAATCTTTCTGTTCAAGCGCCATCTAC” belongs 1.02 RPM ratio (pull-down/input); to “GATGATTGTTCTCCCAGCTGATGAATTTGATCCATCGAGTAAACAAATTTTCCTAATCTTTCTGTTCAAGCGCCATCTAC”, 0.928 RPM ratio (pull-down/input); to “GATGATTGTTCTCCCAGCTGATGAATTATCTGTCTCGAGTAAACAAATTTTCCTAATCTTTCTGTTCAAGCGCCATCTAC”, 0.945 RPM ratio (pull-down/input). To “GATGATTGTTCTCCCAGCTGATGAATTTATTACTTCGAGTAAACAAATTTTCCTAATCTTTCTGTTCAAGCGCCATCTAC” belongs 1.29 RPM ratio (pull-down/input). To “GATGATTGTTCTCCCAGCTGATGAATTCTATTTTTCGAGTAAACAAATTTTCCTAATCTTTCTGTTCAAGCGCCATCTAC” belongs 1.61 RPM ratio (pull-down/input).

Take “GATGATTGTTCTCCCAGCTGATGAATTTATCGCTTCGAGTAAACAAATTTTCCTAATCTTTCTGTTCAAGCGCCATCTAC”: the binding signal is 1.1 RPM ratio (pull-down/input).

On to “GATGATTGTTCTCCCAGCTGATGAATTGGATAGCTCGAGTAAACAAATTTTCCTAATCTTTCTGTTCAAGCGCCATCTAC”, for which the binding signal is 0.85 RPM ratio (pull-down/input). As to “GATGATTGTTCTCCCAGCTGATGAATTGTGTTATTCGAGTAAACAAATTTTCCTAATCTTTCTGTTCAAGCGCCATCTAC”, the binding signal was 2.18 RPM ratio (pull-down/input). Then “GATGATTGTTCTCCCAGCTGATGAATTCACCCGGTCGAGTAAACAAATTTTCCTAATCTTTCTGTTCAAGCGCCATCTAC”, with 0.783 RPM ratio (pull-down/input); and “GATGATTGTTCTCCCAGCTGATGAATTTTGTTGCTCGAGTAAACAAATTTTCCTAATCTTTCTGTTCAAGCGCCATCTAC”, with 1.79 RPM ratio (pull-down/input).
